# PLK1 PBD block = blocks phosphopeptide binding to human PLK1 polo-box domain; P53350; Plk1 PBD binding of FITC phosphopeptide, fluorescence polarization; Potency, µM, for inactives: max response, negative = inhibition, most hits filed as inhibitors; 360,000 tested, 2.8% active; AID 720504; further: series mostly up to about 57 µM; nearly all actives have a fitted effect of over 65% in size
# DT40 TDP1 CPT = growth inhibition of DT40 Tdp1-/-;hTDP1 cells with camptothecin (screen for TDP1 inhibitors). chicken DT40 Tdp1-/-;hTDP1 cells + 20 nM CPT, ATP luminescence, 48 h. Potency, µM (top dose mostly 46.2 µM), without a hit: at the highest dose activity change, negative = growth inhibition, actives largely listed as inhibitors. 420,000 tested, 12% active; further: nearly all actives have a fitted effect of over 55% in size
#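 Chicken DT40 Tdp1-/- cells stably complemented with human TDP1 were seeded at 400 cells/well in medium containing 20 nM camptothecin, exposed to pin-transferred compounds, and grown at 37 °C for at least 48 hr. Viability was read as ATP luminescence.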
# KAT2A inh = GCN5L2 (KAT2A) acetyltransferase inhibition; GCN5L2 HAT assay, ThioGlo1 CoA-SH fluorescence; 390,000 tested, 0.21% active; Potency, µM (highest dose often 58.9 µM), inactives show top-dose activity change, negative = inhibition, most hits filed as inhibitors; AID 504327; Q92830
#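 Free CoA generated was detected with ThioGlo1 (50uM) fluorescence at Ex340nm/Em540nm, read immediately and after 20 min at room temperature. Enzyme, 20 nM in HEPES pH 7.5 buffer, saw compounds 15 min before adding 75uM H3(1-25) peptide and 70uM acetyl-CoA.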
# VDR inh = inhibitors of human vitamin D receptor; P11473; VDR-SRC2-3 peptide fluorescence polarization, 2 h; 400,000 tested, 0.93% active; Potency, µM, for inactives: max response, negative = inhibition, actives largely listed as inhibitors; AID 504847
# Target sequence (P11473 whole entry, looked up): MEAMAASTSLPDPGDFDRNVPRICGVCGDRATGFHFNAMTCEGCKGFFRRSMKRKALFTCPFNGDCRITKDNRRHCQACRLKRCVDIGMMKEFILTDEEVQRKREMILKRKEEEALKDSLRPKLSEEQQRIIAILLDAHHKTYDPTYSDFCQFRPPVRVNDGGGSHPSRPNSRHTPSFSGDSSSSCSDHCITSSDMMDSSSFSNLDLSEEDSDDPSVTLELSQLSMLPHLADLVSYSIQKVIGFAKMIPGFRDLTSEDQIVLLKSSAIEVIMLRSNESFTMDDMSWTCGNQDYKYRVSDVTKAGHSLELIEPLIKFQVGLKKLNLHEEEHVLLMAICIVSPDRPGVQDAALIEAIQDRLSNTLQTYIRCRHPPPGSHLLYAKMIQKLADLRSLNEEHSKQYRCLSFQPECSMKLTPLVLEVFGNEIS
#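 Measured by FP: displacement of SRC2-3 coactivator peptide from VDR by library compounds, following a two-hour ambient incubation.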
# TDP1 block = TDP1 (human) enzyme inhibition; Q9NUW8; recombinant TDP1, AlphaScreen DNA substrate cleavage; Potency, µM (doses to about 130 µM), for inactives: top-dose activity change, negative = inhibition, usual class: inhibitors; 350,000 tested, 0.28% active; further: nearly all actives have a fitted effect of over 40% in size
#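 E. coli-derived human Tdp1, 1 nM final. Cpd preinc 15 min RT; substrate 15 nM final, 5 min RT; AS bead mix 10 ug/ml final, 10 min RT. Signal loss = tyrosine-FITC cleavage. No-enzyme wells = max signal.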
# TDP1 cell noCPT = qHTS for Inhibitors of human tyrosyl-DNA phosphodiesterase 1 (TDP1): qHTS in cells in absence of CPT; DT40 Tdp1-/- hTDP1 cells, no CPT, ATP luminescence, 48 h; Potency, µM (doses to about 46.2 µM), for inactives: at the highest dose activity change, negative = growth inhibition, usual class: inhibitors; 420,000 tested, 15% active; AID 686978, 2013; further: nearly all actives have a fitted effect of over 55% in size
#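 Camptothecin absent (DMSO only). Human TDP1-complemented DT40 knockout cells, 400 cells/well, 37 °C for minimum 48 hr; ATP measured via CellTiter-Glo, 30 min dark incubation, luminescence.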
# * = called active by the depositor; ? = inconclusive; . = no result shown; [ ] = another dose, or the depositor's remark. A selection: hits, their analogues and other compounds. The true share with any hit is near 18%. The call rests on the fitted dose curve; in most records, active means well fitted curve in the direction sought with a large enough effect; inconclusive means small, poorly fitted or top-dose-only effect, or another doubt; inactive means no such curve, though single readings can be large; an effect the other way counts as inactive or inconclusive. On the % scale 0 is the no-effect control and ±100 the full control effect; potency means the concentration at half of the fitted maximal effect.
SMILES,PLK1 PBD block,DT40 TDP1 CPT,KAT2A inh,VDR inh,TDP1 block,TDP1 cell noCPT
COc1ccc(C(CNC(=O)C(C)(C)Oc2ccc(Cl)cc2)N2CCCCC2)cc1 (centres undefined),-7%,?,-12%,1%,0%,?
CCCCn1nnnc1C(c1cc2ccccc2o1)N1CCN(c2cc(C)nc3ccccc23)CC1 (centres undefined),9%,?,.,.,.,?
CNc1ncnc2ccc(-c3c(C)noc3C)cc12,.,.,-7%,.,.,.
COc1ccc(OC)c(C2CC(=O)N3CN(c4ccccc4)CSC3=C2C#N)c1 (centres undefined),27µM*,?,28µM*,20µM*,8%,?
C=CCNC(=O)c1c(CS(=O)(=O)c2ccccc2)noc1C(=O)NCc1ccccc1,-7%,6%,0%,-4%,-4%,14%
CCOC(=O)N1CCN(c2ccc([N+](=O)[O-])cc2)CC1,-3%,?,0%,-18%,3%,?
O=C(CSc1ccc(Cl)cc1)N1CCN(c2c(Cl)cccc2[N+](=O)[O-])CC1,?,16µM*,-2%,-8%,4%,15µM*
COc1ccc2sc(N(CCCN(C)C)C(=O)c3ccc(S(=O)(=O)N4CCc5ccccc5C4)cc3)nc2c1,-4%,4.1µM*,-8%,14%,10%,4.6µM*
Cc1ccc2nc(N(CCCN(C)C)C(=O)c3ccc(S(=O)(=O)N4CCc5ccccc5C4)cc3)sc2c1,5%,5.2µM*,-4%,15%,8%,5.8µM*
COc1ccccc1NC(=O)COc1ccc(C(=O)NC2CCCc3ccccc32)cc1OC (centres undefined),-3%,?,-16%,-2%,.,7.3µM*
Cc1ccc(C(=O)N2CCc3cc(CNC(=O)c4ccccc4F)ccc32)cc1,.,?,-7%,19%,5%,21µM*
CCN1CCN(CCCNC(=O)Cn2c(-c3cccs3)cc3cc(Cl)ccc32)CC1,.,?,-5%,16%,5%,?
Cc1ccccc1NS(=O)(=O)c1ccc2[nH]cc(C(=O)N3CCCC3)c(=O)c2c1,.,-3%,2%,1%,?,9%
COc1cccc2[nH]c3c(=O)n(CCCN4CCOCC4)cnc3c12,-7%,-2%,-6%,-11%,1%,-3%
O=C(NCC(c1cccnc1)N1CCN(c2ccccc2F)CC1)C1CCCCC1 (centres undefined),-8%,?,-1%,17%,4%,10µM*
CCN1C(=O)[C@H]2[C@@H](c3ccc(-c4ccccc4)cc3)N3CCC[C@@]3(C(=O)OC)[C@H]2C1=O,-4%,?,-12%,6%,-1%,18µM*
CC1CCc2cc(F)cc3c2N1C(=O)C(C(=O)Nc1cnccn1)C3=O (centres undefined),.,1µM*,.,-8%,2%,0.79µM*
Cc1ccc(S(=O)(=O)N(CC(=O)Nc2cccnc2)c2cccc([N+](=O)[O-])c2)cc1,-9%,?,-23%,7%,6%,12µM*
COCCn1c(=O)c(-c2cc(F)cc(F)c2)nc2cnc(Nc3cccc(OC)c3)nc21,.,7%,-21%,-1%,.,-22%
Cc1ccc(C(=O)Nc2ccc3c(c2)N(C)C(=O)c2ccccc2S3)cc1,.,5.2µM*,-7%,15%,5%,2.3µM*
Cc1ccc(Cn2c(=O)c3ccccc3n3c(-c4ccccc4)nnc23)cc1,.,?,-4%,7%,9%,?
COc1cc(Br)c(/C=C/c2ccc3cccc(O)c3n2)cc1OC,-10%,12µM*,5%,-7%,.,13µM*
CC(C)NS(=O)(=O)c1ccc(CCC(=O)Nc2cc(Cl)ccc2Oc2ccccc2)cc1,-5%,23µM*,-4%,4%,6%,23µM*
COC(=O)CSc1nc(N2CCCCC2)c2c(c1C#N)CCCC2,24µM*,?,-9%,-11%,0%,23µM*
COc1ccc2nc(Nc3nc(C)c(CCC(C)C)c(=O)[nH]3)nc(C)c2c1,2%,?,1%,-22%,0%,18µM*
